# Test results from PubChem BioAssay.
# Where “and” joins values, the source holds several entries; their conditions need not be identical. Equal values may be shown once. Calls of active or inactive are those of the source.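 How the source made its calls, unless noted: active means normalized viability below 100% at a tested concentration; inactive means the rest.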
# Experiments:
# [1] = compounds altering viability of human ES cells (AID 493140; call rule not given here;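 further: cells exposed to compounds for four days before counting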); details: human embryonic stem cell survival screen; stronger effect = higher value
# [2] = P. berghei load reduction in hepatocytes – cell-based, HepG2, luciferase luminescence, HepG2 viability, primary screen (AID 624349; in the data active means parasite load remaining mostly below about 12%, no sharp cut-off; inactive means mostly above about 10%;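 further: 100% = mean of DMSO negative control wells on the same plate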); details: P. berghei liver stage in HepG2, luciferase luminescence, concentration not given here; parasite load remaining: stronger effect = lower value; viability: measured here: HepG2 viability without parasites
# [3] = Wnt pathway potentiators raising nuclear beta-catenin – imaging, WNT3A-conditioned medium, mouse C2C12, NPC library, primary screen (AID 1117326; in the data active means nuclear beta-catenin stimulation mostly above about 4.2%, no sharp cut-off; inactive means mostly below about 10%); details: stronger effect = higher value
# [4] = stimulators of insulin release from INS-1E, primary screen, cell-based, 5 mM glucose, NPC library (AID 1117329;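 active means compound raises insulin release from rat beta cells at 5 mM glucose, no numeric limit stated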); details: rat INS-1E insulin secretion, at 10 µM, stronger effect = higher value
# [5] = growth inhibition of GSK3B-pretreated HCT116 cells – cell-based, CellTiter-Glo, 0.2 to 20 µM (AID 1117336;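 active means compounds lowering colon cancer cell viability after pretreatment blocking the GSK3B kinase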); details: HCT116 viability after GSK3B inhibitor, at 20 µM, stronger effect = higher value
# [6] = inhibition of endothelial tube formation, primary screen, imaging, VEGF stimulated, CD31 staining, tube area, NPC library (AID 1117340;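 active means compound that reduces growth-factor-driven endothelial tube area in a mixed cell culture, no cutoff stated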); details: VEGF-stimulated ADSC/ECFC co-culture, at 10 µM, stronger effect = higher value
# [7] = GLP1 release stimulators, primary, NCI-H716, NPC library (AID 1117341;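 active means compound raises GLP1 secretion from the human gut endocrine cells, with no numeric limit stated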); details: NCI-H716 cells, at 10 µM, stronger effect = higher value
# [8] = HCT116 colon cancer cell growth inhibition, primary screen, CellTiter-Glo luminescence, NPC library (AID 1117342;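 active means compounds that lower survival of HCT116 colon cancer cells in the luminescence readout, no numeric limit stated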); details: at 20 µM (top of the series)
# [9] = reduced SW480 viability measured with CellTiter-Glo, NPC library, primary (AID 1117343;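 active means compounds that lower viability of the colon cancer cells in the luminescence readout, with no numeric limit stated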); details: CellTiter-Glo luminescence; at 20 µM (top of the series) unless noted
# [10] = NPC library primary testing for decreased DLD-1 cell viability via CellTiter-Glo (AID 1117346;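 active means compounds that lower survival of DLD-1 colon cancer cells in the luminescence readout, no cutoff given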); details: DLD-1 viability, CellTiter-Glo luminescence; at 20 µM (top of the series)
# [11] = EMT-state selective cytotoxicity in co-culture – imaging, PC-3E GFP, TEM4-18 mCherry, primary screen (AID 1345086;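 active means compounds killing one labelled cell type while sparing the other, by normalised counts and ratio limits, not self-fluorescent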;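 on all read-outs here: cells exposed to compound for 72 h before imaging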;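 on red/green cell ratio (normalised): normalised mesenchymal count divided by normalised epithelial count so high means epithelial killing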); details: PC-3E GFP / TEM4-18 mCherry co-culture, imaging cell counts, at 1 µM; for red/green cell ratio (normalised): actives lie on both sides, counts scaled to control wells, 1 = unselective
# [12] = viability loss with induced miR-34 in A549 – imaging, A549 dox-inducible miR-34, nuclei and caspase counts, primary screen (AID 1347080;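 active means compounds whose cell count with miR-34 switched on is under 0.7 times the count with it off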); details: A549 miR-34 inducible, Hoechst nuclei count, 48 h
# [13] = MELAS cybrid and Rieske KO viability enhancers – cell-based, MELAS cybrids, Rieske KO mouse fibroblasts, CellTiter-Glo, primary screen (AID 1508586;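 active means mean z-score across replicates of 1.96 or higher in either the MELAS or the Rieske mutant cell line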;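 further: z relative to plate mean and SD of compound and empty wells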); details: low glucose
# [14] = molecular target: NAD(+) hydrolase SARM1 (Homo sapiens) (UniProt Q6SZW1); assay: blocking NAD cleavage by SARM1 SAM-TIR – cell lysate, NAD-Glo luminescence (AID 1508614;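 active means compound whose remaining NAD level is above about 45 nM, limit read from the data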); details: SAM-TIR HEK293T lysate NADase, at 1 µM, stronger effect = higher value
# Chain of NAD(+) hydrolase SARM1 (Homo sapiens) (Q6SZW1 whole entry, looked up): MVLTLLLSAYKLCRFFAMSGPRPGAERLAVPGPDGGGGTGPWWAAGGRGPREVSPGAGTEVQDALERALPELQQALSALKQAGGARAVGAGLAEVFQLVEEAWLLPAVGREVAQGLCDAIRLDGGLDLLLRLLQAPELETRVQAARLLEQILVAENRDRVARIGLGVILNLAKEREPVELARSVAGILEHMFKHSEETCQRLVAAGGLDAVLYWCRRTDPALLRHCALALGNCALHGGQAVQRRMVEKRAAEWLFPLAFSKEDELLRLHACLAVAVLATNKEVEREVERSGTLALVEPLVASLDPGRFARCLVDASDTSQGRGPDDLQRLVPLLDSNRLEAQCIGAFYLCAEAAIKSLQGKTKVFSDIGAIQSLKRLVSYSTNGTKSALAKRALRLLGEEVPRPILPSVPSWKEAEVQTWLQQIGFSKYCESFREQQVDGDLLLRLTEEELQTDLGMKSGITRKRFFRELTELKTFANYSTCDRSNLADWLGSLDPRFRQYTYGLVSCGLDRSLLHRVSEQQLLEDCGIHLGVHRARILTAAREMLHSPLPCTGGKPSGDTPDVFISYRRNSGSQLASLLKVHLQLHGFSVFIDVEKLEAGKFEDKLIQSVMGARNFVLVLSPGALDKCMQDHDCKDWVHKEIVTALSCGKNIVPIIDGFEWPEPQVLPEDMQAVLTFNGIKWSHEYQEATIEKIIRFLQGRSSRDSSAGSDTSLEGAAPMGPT
# [15] = drug combination growth inhibition, ovarian cancer – cell-based, oncology-focused library, rucaparib conditional, profiling panel (AID 1508598); details: patient-derived ovarian cancer cells, CellTiter-Glo viability, 144 h, stronger effect = lower value
# [16] = measured here: epithelial PC-3E GFP cell survival
# [17] = measured here: mesenchymal TEM4-18 mCherry cell survival
# [18] = stronger effect = lower value, cell number ratio, induced over uninduced
# [19] = measured here: relative caspase fold change +Dox/-Dox
# [20] = measured here: total cells with miR-34 induction, stronger effect = lower value
# [21] = measured here: total cells without miR-34 induction
# [22] = MELAS cybrid survival, CellTiter-Glo 48 h, stronger effect = higher value
# [23] = Rieske KO mouse fibroblast survival, CellTiter-Glo 72 h
smiles,measurement,setting,value
CC(=O)c1ccc2c(c1)N(CCCN(C)C)c1ccccc1S2,survival,[1],4.75 (inactive)
same,parasite load remaining,[2],84% (inactive) and 65.2% (inactive) and 28% (inactive)
same,viability,[2],104% and 77.6% and 98.4%
same,nuclear beta-catenin stimulation,[3]; at 10 µM,0.3% (inactive)
same,nuclear beta-catenin stimulation,"[3]; stimulation, at 2 µM",1.4%
same,insulin secretion stimulation,[4],17.4% (inactive)
same,viability decrease,[5],50.2% (active)
same,tube area decrease,[6],12.5% (inactive)
same,GLP1 secretion stimulation,[7],11.1% (inactive)
same,inhibition of viability,[8],55.9% (active)
same,viability decrease (inhibition),[9],110% (active)
same,viability decrease (inhibition),[10],24.9% (inactive)
same,red/green cell ratio (normalised),[11],0.9 (inactive)
same,normalised cell number,[11]; [16],0.98
same,normalised cell number,[11]; [17],0.88
same,fold change,[12]; [18],0.938 (inactive) and 0.873 (inactive) and 0.834 (inactive)
same,fold change,[12]; [19],0.931 and 1.11 and 5.05
same,cell count,[12]; [20],3460 and 8350 and 10600
same,cell count,[12]; [21],3690 and 9570 and 12700
same,z-score,[13]; [22],-0.172 (inactive)
same,z-score,[13]; [23],0.00604
same,remaining NAD,[14],10 nM (inactive)
COc1cc2ncnc(Nc3ccc(F)c(Cl)c3)c2cc1OCCCN1CCOCC1,nuclear beta-catenin stimulation,[3]; at 10 µM,78.2% (active)
same,nuclear beta-catenin stimulation,"[3]; stimulation, at 2 µM",2.5%
same,insulin secretion stimulation,[4],0.7% (inactive)
same,viability decrease,[5],44.5% (inactive)
same,tube area decrease,[6],65.5% (active)
same,GLP1 secretion stimulation,[7],-2.9% (inactive)
same,inhibition of viability,[8],98.7% (active)
same,viability decrease (inhibition),[9],101% (active)
same,viability decrease (inhibition),[10],98.1% (active)
same,red/green cell ratio (normalised),[11],1.15 (inactive)
same,normalised cell number,[11]; [16],0.79
same,normalised cell number,[11]; [17],0.91
same,fold change,[12]; [18],0.786 (inactive) and 0.938 (inactive) and 0.793 (inactive)
same,fold change,[12]; [19],1.64 and 1.38 and 1.39
same,cell count,[12]; [20],4800 and 6990 and 6580
same,cell count,[12]; [21],6110 and 7460 and 8300
same,z-score,[13]; [22],-0.609 (inactive) and 0.334 and 0.781 (inactive)
same,z-score,[13]; [23],-0.845 and 2.09 and 1.88
same,viability,"[15]; at 0.000305 µM, OCI-C5x cells, with rucaparib 10 µM, 100% = cells with rucaparib alone",94.6% (active)
same,viability,"[15]; at 0.000305 µM, OCI-C5x cells, without rucaparib",94.5% (active)
same,viability,"[15]; at 0.000305 µM, OCI-P5x cells, with rucaparib 20 µM, 100% = cells with rucaparib alone",100% (inactive)
same,viability,"[15]; at 0.000305 µM, OCI-P5x cells, without rucaparib",100% (inactive)
same,viability,"[15]; at 0.00122 µM, OCI-C5x cells, with rucaparib 10 µM, 100% = cells with rucaparib alone",98.1% (active)
same,viability,"[15]; at 0.00122 µM, OCI-C5x cells, without rucaparib",93.8% (active)
same,viability,"[15]; at 0.00122 µM, OCI-P5x cells, with rucaparib 20 µM, 100% = cells with rucaparib alone",106% (inactive)
same,viability,"[15]; at 0.00122 µM, OCI-P5x cells, without rucaparib",100% (inactive)
same,viability,"[15]; at 0.00488 µM, OCI-C5x cells, with rucaparib 10 µM, 100% = cells with rucaparib alone",95.1% (active)
same,viability,"[15]; at 0.00488 µM, OCI-C5x cells, without rucaparib",102% (inactive)
same,viability,"[15]; at 0.00488 µM, OCI-P5x cells, with rucaparib 20 µM, 100% = cells with rucaparib alone",95.6% (active)
same,viability,"[15]; at 0.00488 µM, OCI-P5x cells, without rucaparib",100% (inactive)
same,viability,"[15]; at 0.0195 µM, OCI-C5x cells, with rucaparib 10 µM, 100% = cells with rucaparib alone",109% (inactive)
same,viability,"[15]; at 0.0195 µM, OCI-C5x cells, without rucaparib",98% (active)
same,viability,"[15]; at 0.0195 µM, OCI-P5x cells, with rucaparib 20 µM, 100% = cells with rucaparib alone",98.7% (active)
same,viability,"[15]; at 0.0195 µM, OCI-P5x cells, without rucaparib",96.3% (active)
same,viability,"[15]; at 0.0781 µM, OCI-C5x cells, with rucaparib 10 µM, 100% = cells with rucaparib alone",101% (inactive)
same,viability,"[15]; at 0.0781 µM, OCI-C5x cells, without rucaparib",92% (active)
same,viability,"[15]; at 0.0781 µM, OCI-P5x cells, with rucaparib 20 µM, 100% = cells with rucaparib alone",98.6% (active)
same,viability,"[15]; at 0.0781 µM, OCI-P5x cells, without rucaparib",100% (active)
same,viability,"[15]; at 0.313 µM, OCI-C5x cells, with rucaparib 10 µM, 100% = cells with rucaparib alone",101% (inactive)
same,viability,"[15]; at 0.313 µM, OCI-C5x cells, without rucaparib",99.7% (active)
same,viability,"[15]; at 0.313 µM, OCI-P5x cells, with rucaparib 20 µM, 100% = cells with rucaparib alone",88.2% (active)
same,viability,"[15]; at 0.313 µM, OCI-P5x cells, without rucaparib",101% (inactive)
same,viability,"[15]; at 1.25 µM, OCI-C5x cells, with rucaparib 10 µM, 100% = cells with rucaparib alone",103% (inactive)
same,viability,"[15]; at 1.25 µM, OCI-C5x cells, without rucaparib",94.5% (active)
same,viability,"[15]; at 1.25 µM, OCI-P5x cells, with rucaparib 20 µM, 100% = cells with rucaparib alone",98.4% (active)
same,viability,"[15]; at 1.25 µM, OCI-P5x cells, without rucaparib",97.2% (active)
same,viability,"[15]; at 5 µM, OCI-C5x cells, with rucaparib 10 µM, 100% = cells with rucaparib alone",56.7% (active)
same,viability,"[15]; at 5 µM, OCI-C5x cells, without rucaparib",72% (active)
same,viability,"[15]; at 5 µM, OCI-P5x cells, with rucaparib 20 µM, 100% = cells with rucaparib alone",86.8% (active)
same,viability,"[15]; at 5 µM, OCI-P5x cells, without rucaparib",99.3% (active)
O=[N+]([O-])c1ccc(O)c2ncccc12,nuclear beta-catenin stimulation,[3]; at 10 µM,45.6% (active)
same,nuclear beta-catenin stimulation,"[3]; stimulation, at 2 µM",1.9%
same,insulin secretion stimulation,[4],-1.1% (inactive)
same,viability decrease,[5],95.8% (active)
same,tube area decrease,[6],102% (active)
same,GLP1 secretion stimulation,[7],-11.4% (inactive)
same,inhibition of viability,[8],76.5% (active)
same,viability decrease (inhibition),[9],112% (active)
same,viability decrease (inhibition),[10],80.7% (active)
same,red/green cell ratio (normalised),[11],0.89 (inactive)
same,normalised cell number,[11]; [16],1.07
same,normalised cell number,[11]; [17],0.95
same,fold change,[12]; [18],0.979 (inactive)
same,fold change,[12]; [19],0.972
same,cell count,[12]; [20],2410
same,cell count,[12]; [21],2460
same,remaining NAD,[14],10 nM (inactive)
